The record followed here is PubChem BioAssay (NCATS).

Values joined by “and” are separate entries in the source; they are usually repeats but may differ in a detail not shown here. Equal values may be shown once. Inconclusive results are not listed. Active and inactive are the calls of the source. Unless noted, the call rests on the fitted dose curve; in most records, active means well fitted curve in the direction sought with a large enough effect; inconclusive means small, poorly fitted or top-dose-only effect, or another doubt; inactive means no such curve, though single readings can be large; an effect the other way counts as inactive or inconclusive.

Test [1] can be described thus: Cell Viability - LYMP2-006 (AID 978). Further: on the % scale 0 is the no-effect control and ±100 the full control effect; nearly all actives have a fitted effect of over 60% in size. In short, it runs like this: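 Human lymphoblastoid cells (LYMP2-006), 2500/well in complete medium, were treated with compound for 24 hr at 37 C. Cellular ATP was read by CellTiter-Glo luminescence after 30 min, and AC50 values came from Hill-equation fits of concentration-response data.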
The nature of test [2]: Cell Viability - LYMP2-007 (AID 979).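 Further: cells exposed to compound for 24 h before reading; 0% = DMSO only and the negative end = 92 µM tetraoctylammonium bromide; nearly all actives have a fitted effect of over 60% in size.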 In short, it runs like this: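 Human lymphoblastoid LYMP2-007 cells (2500/well) preincubated 5 h at 37 C, then treated 24 h at 37 C in complete medium. Viability by CellTiter-Glo ATP luminescence after 30 min at room temperature; AC50 from Hill fits.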
The nature of test [3]: Cell Viability - LYMP2-008 (AID 980). Further: on the % scale 0 is the no-effect control and ±100 the full control effect; nearly all actives have a fitted effect of over 60% in size. In short, it runs like this: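 LYMP2-008 lymphoblastoid cells (2500/well) plated 5 h, then treated 24 h at 37 C in complete medium. Viability read as intracellular ATP by CellTiter-Glo luminescence after 30 min at room temperature; AC50 from Hill fits.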
The nature of test [4]: Cell Viability - LYMP2-010 (AID 981). Further: on the % scale 0 is the no-effect control and ±100 the full control effect; nearly all actives have a fitted effect of over 55% in size. An outline of the steps:
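Human lymphoblastoid LYMP2-010 cells (2500/well) treated 24 h at 37 C in complete medium; viability read as intracellular ATP by CellTiter-Glo luminescence. AC50 from Hill fits of concentration-response data; tetraoctylammonium bromide positive control.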

The nature of test [5]: Cell Viability - LYMP2-012 (AID 982).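 Further: cellular ATP by luciferase luminescence where a drop means cytotoxicity; cells exposed to compound for one day before reading; 0% = DMSO only and full loss = 92 µM tetraoctylammonium bromide; nearly all actives have a fitted effect of over 55% in size.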
The nature of test [6]: Cell Viability - LYMP2-014 (AID 983).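 Further: plate controls were DMSO only for no effect and 92 µM tetraoctylammonium bromide for full effect; nearly all actives have a fitted effect of over 50% in size.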 In short, it runs like this:
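LYMP2-014 human lymphoblastoid cells, 2500/well, treated 24 h at 37 C in complete medium; viability by CellTiter-Glo ATP luminescence after 30 min at room temperature. AC50 from Hill fits of qHTS concentration-response; tetraoctylammonium bromide positive control.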

A short description of test [7]: Cell Viability - LYMP2-016 (AID 984). Further: on the % scale 0 is the no-effect control and ±100 the full control effect; nearly all actives have a fitted effect of over 55% in size. In short, it runs like this: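 Human lymphoblastoid LYMP2-016 cells, 2500 per well, treated with compounds for 24 h at 37 C. Viability read as intracellular ATP by CellTiter-Glo luminescence after 30 min at room temperature; AC50 from Hill fits of concentration-response.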
Test [8] in a line: Cell Viability - LYMP2-018 (AID 985).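 Further: compound exposure lasted 24 hr at 37 °C; plate controls were DMSO only for no effect and tetraoctylammonium bromide at 92 µM for full effect; nearly all actives have a fitted effect of over 50% in size.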 An outline of the steps: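 Human lymphoblastoid LYMP2-018 cells, 2500/well, settled 5 hr at 37 C then exposed to compound 24 hr at 37 C; intracellular ATP measured by CellTiter-Glo luminescence. AC50 from Hill-equation concentration-response fits.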
Test [9] in a line: Cell Viability - LYMP2-020 (AID 986).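 Further: plate controls were DMSO only for no effect and tetraoctylammonium bromide at 92 µM for full effect; nearly all actives have a fitted effect of over 55% in size.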 An outline of the steps:
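Human lymphoblastoid LYMP2-020 cells (2500/well) preincubated 5 h at 37 C, then treated 24 h at 37 C. Viability measured as intracellular ATP by CellTiter-Glo luminescence after 30 min at room temperature; AC50 from Hill fits.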

A short description of test [10]: Cell Viability - LYMP2-022 (AID 987). An outline of the steps:
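LYMP2-022 lymphoblastoid cells (2500/well, complete medium) were treated with compounds for 24 hours at 37 C; intracellular ATP was then read by CellTiter-Glo luminescence after 30 min at room temperature. AC50 values were derived from Hill-equation fits.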

A short description of test [11]: Cell Viability - LYMP2-024 (AID 988).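 Further: plate controls were DMSO only for no effect and 92 µM tetraoctylammonium bromide for full effect; nearly all actives have a fitted effect of over 60% in size.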 In short, it runs like this:
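Human lymphoblastoid LYMP2-024 cells (2500/well) rested 5 hr, then treated with compound for 24 hr at 37 C in complete medium. Viability was measured as intracellular ATP by CellTiter-Glo luminescence. AC50 values came from Hill-equation fits.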

Test [12] can be described thus: Cell Viability - LYMP2-026 (AID 989). Further: on the % scale 0 is the no-effect control and ±100 the full control effect; nearly all actives have a fitted effect of over 50% in size. An outline of the steps:
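Human lymphoblastoid LYMP2-026 cells, 2500/well, exposed to compound 24 h at 37 C in complete medium. Viability as intracellular ATP by CellTiter-Glo luminescence; AC50 from Hill fits of qHTS concentration-response.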

Test [13] can be described thus: Cell Viability - LYMP1-002 - Assay at 24 hr (AID 993). Further: on the % scale 0 is the no-effect control and ±100 the full control effect. An outline of the steps: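 Human lymphoblastoid LYMP1-002 cells (2500/well) treated 24 h at 37 °C; viability as intracellular ATP by CellTiter-Glo luminescence. Tetraoctylammonium bromide as positive control; AC50 from Hill-equation fits of qHTS concentration-response.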
Test [14] is described as follows: Cell Viability - LYMP1-002 - Assay at 40 hr (AID 994). In short, it runs like this:
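LYMP1-002 human lymphoblastoid cells (2500/well, complete medium) were treated with compounds for 40 hr at 37 C. Intracellular ATP was measured by CellTiter-Glo luminescence, and AC50 values came from Hill-equation fits of concentration-response data; tetraoctylammonium bromide was the positive control.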

Test [15] is described as follows: qHTS Assay for Lipid Storage Modulators (AID 1519; calls by dose curve; on activity change, negative = inhibition: on the % scale 0 is the no-effect control and ±100 the full control effect). As to conditions: Drosophila S3 cells, BODIPY lipid droplet/cell ratio, laser cytometry, cells loaded with oleic acid. In short, it runs like this:
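Cells seeded at 5,000 per well were treated with compounds over a concentration series and loaded with oleic acid (400 uM, as added). Lipid droplet fluorescence (488 nm excitation, 500-530 nm channel) was read by laser-scanning cytometry and normalized to 20 uM Triacsin C.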

The target in test [16] is Alpha-galactosidase A (Homo sapiens) (UniProt P06280). The test can be described thus: Counterscreen for Glucocerebrosidase Inhibitors: qHTS Assay for Human alpha-Galactosidase at pH 4.5 (AID 992). Further: 0% is about no effect. In short, it runs like this:
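Enzyme at 2 nM final was combined with compound (0.7 nM to 77 uM) and 80 uM 4-methylumbelliferyl alpha-D-galactopyranoside in 50 mM citric acid, 0.005% Tween-20, pH 4.5. After 20 min at room temperature, fluorescence was read (Ex 365/Em 440 nm); AC50 came from Hill fits.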

Test [17] deals with alpha-glucosidase (Oryza sativa, rice) (UniProt Q653V4). The test can be described thus: Counterscreen for Glucocerebrosidase Inhibitors: qHTS Assay for Rice alpha-Glucosidase at pH 5.0 (AID 997).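 Further: 0% = full activity with enzyme and -100% = basal without enzyme.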 An outline of the steps: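 Rice alpha-glucosidase (4 nM final) with 400 uM 4-methylumbelliferyl-alpha-D-glucopyranoside in citrate buffer pH 5.0, 20 min at room temperature, stopped at pH 10; fluorescence 365/440 nm, compounds 0.7 nM–77 uM, AC50 from Hill fits.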
On the technique in general: The purpose of a counterscreen is to sort out artefacts and off-target activity.

In test [18] the target is DNA repair nuclease/redox regulator APEX1 (Homo sapiens) (UniProt P27695). Description: qHTS Validation Assay for Inhibitors of the Human Apurinic/apyrimidinic Endonuclease 1 (APE1) (AID 1705; further: potency means the concentration at half of the fitted maximal effect). In short, it runs like this:
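Fluorogenic double-stranded THF abasic-site substrate (5'-TAMRA/3'-BHQ-2), 50 nM final. Enzyme preincubated with compound 15 min at room temperature, then substrate added. Kinetic fluorescence (ex 525/em 598 nm) read three times at 60 s intervals; activity taken as third-minus-first read difference.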
(In qHTS, concentration-response curves come from the screen itself.)

Test [19] is described as follows: Counterscreen for APE1 Inhibitors: Fluorescent Dye Displacement Validation Assay (AID 1707).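 Further: plate controls were ThO with dsDNA and no compound for no effect and ThO without dsDNA for full effect.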 An outline of the steps:
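Thiazole Orange displacement from dsDNA: 250 nM ThO with 50 nM TAMRA-labelled abasic-site (tetrahydrofuran) duplex in 50 mM Tris-HCl pH7.5, 50mM NaCl, 2 mM MgCl2, 0.01% Tween-20. Loss of endpoint fluorescence (ex 480 nm, em 540 nm) flags DNA binders.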

Test [20] addresses Endonuclease 4 (Escherichia coli (strain K12)) (UniProt P0A6C1). The test can be described thus: Counterscreen for APE1 Inhibitors: qHTS Validation Assay for Inhibitors of Endonuclease IV (AID 1708). Further: potency means the concentration at half of the fitted maximal effect. As to conditions: E. coli endonuclease IV, DNA cleavage fluorescence. In short, it runs like this:
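qHTS concentration-response format; LOPAC1280 tested under APE1-screen conditions. 2 nM enzyme, 15 min compound preincubation at RT, then 50 nM TAMRA/BHQ-2 abasic substrate; kinetic fluorescence read, three reads at 60 s intervals.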

The mark [21] stands for this setting: measured here: cell count channel max response.
Where [22] appears, read: measured here: lipid channel max response.

Chain of DNA repair nuclease/redox regulator APEX1 (Homo sapiens) (P27695 whole entry, looked up): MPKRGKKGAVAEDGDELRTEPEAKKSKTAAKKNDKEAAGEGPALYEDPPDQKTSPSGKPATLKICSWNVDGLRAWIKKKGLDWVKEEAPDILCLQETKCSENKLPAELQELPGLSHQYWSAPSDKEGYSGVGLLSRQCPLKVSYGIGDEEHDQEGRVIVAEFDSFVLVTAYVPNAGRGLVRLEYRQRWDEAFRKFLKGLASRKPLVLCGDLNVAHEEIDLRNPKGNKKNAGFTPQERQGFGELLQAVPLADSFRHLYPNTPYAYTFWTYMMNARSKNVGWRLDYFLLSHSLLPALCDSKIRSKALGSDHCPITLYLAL
Chain of Alpha-galactosidase A (Homo sapiens) (P06280 whole entry, looked up): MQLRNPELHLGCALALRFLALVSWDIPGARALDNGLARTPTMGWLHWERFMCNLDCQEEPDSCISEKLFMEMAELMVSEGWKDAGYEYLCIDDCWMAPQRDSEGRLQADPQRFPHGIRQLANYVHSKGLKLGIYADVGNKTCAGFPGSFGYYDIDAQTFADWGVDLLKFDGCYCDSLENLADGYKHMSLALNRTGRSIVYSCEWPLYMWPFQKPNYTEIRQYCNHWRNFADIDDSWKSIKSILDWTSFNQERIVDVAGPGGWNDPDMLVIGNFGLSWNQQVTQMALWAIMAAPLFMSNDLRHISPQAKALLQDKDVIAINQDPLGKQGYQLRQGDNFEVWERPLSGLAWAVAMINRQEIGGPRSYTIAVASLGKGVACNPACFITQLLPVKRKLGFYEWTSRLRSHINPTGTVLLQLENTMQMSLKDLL

In the case of `CCOc1ccccc1C(N)=O`, the result in test [1], in test [2], in test [3], in test [4], in [5] and in [6] was inactive. In addition, the result in test [7], in test [10], in test [12] and in [13] was inactive. Also, the Potency entry in test [8], in test [9], in test [11] and in [14] was “inactive” each time.
Consider `O=C(O)CCC(=O)Nc1ccc(S(=O)(=O)Nc2nccs2)cc1`, for which the values for the activity change, negative = inhibition in test [15] (at 25.7 µM (top of the series)) and in test [15] (at 57.5 µM (top of the series)) were 0.767% (inactive) and 7.18% (inactive), respectively. For the same molecule, the max response in [15] (setting [21]) is 5.61% and 16.3%; in test [15] (setting [22]) it was 3.26% and 28.6%.
In the case of `COc1cc(NS(=O)(=O)c2ccc(N)cc2)ncn1`, the activity change, negative = inhibition is 1.08% (inactive) in test [15] (at 25.7 µM (top of the series)) and 3.4% (inactive) in test [15] (at 57.5 µM (top of the series)). Also, the max response in test [15] (setting [21]) is 0.606% and 6.05%; in [15] (setting [22]), 1.51% and 9.04%.
For the molecule `CC(C)(C)NC[C@H](O)COc1cccc2c1CCCC2=O`, the activity change, negative = inhibition in [15] (at 25.7 µM (top of the series)) is -0.268% (inactive) and -1.87% (inactive). Moreover, the max response in test [15] (setting [21]) was -9.82% and 1.67%; in test [15] (setting [22]), -10.4% and -0.857%.
Consider `CN(C)CCC[C@@]1(c2ccc(F)cc2)OCc2cc(C#N)ccc21`, for which the molecule was classed as inactive in test [16] and in test [17]. In addition, in test [15] (at 57.5 µM (top of the series)), the activity change, negative = inhibition was 0.0614% (inactive) and -1.76% (inactive). The max response was 5.54% and 6.49% in test [15] (setting [21]); 4.25% and 5% in [15] (setting [22]).
With `NC(=O)c1ccccc1O`, the molecule was classed as inactive in test [1], in test [2], in [3], in test [4], in [5] and in test [6]. The outcome in [7], in test [10], in [12] and in [13] was inactive. Besides, the Potency entry in [8], in test [9], in test [11] and in [14] was “inactive” in each case. In [15] (at 57.5 µM (top of the series)), the activity change, negative = inhibition was 8.72% (inactive). For the same molecule, the figures for the max response in test [15] (setting [21]) and in test [15] (setting [22]) were 13.3% and 29.8%, respectively.
As for `CC(=O)OCC1=C(C(=O)O)N2C(=O)[C@@H](NC(=O)CSc3ccncc3)[C@H]2SC1`, the Potency in [18] is 8.91 µM (active); in test [20] it was 15.8 µM (active). Moreover, in [19], the molecule was classed as inactive.
For `CCOc1ccc(NC(C)=O)cc1`, the molecule was called inactive in test [1], in [2], in test [3], in [4], in test [5] and in test [6]. In addition, the result in test [7], in [10], in test [12] and in test [13] was inactive. The Potency entry in test [8], in [9], in [11] and in test [14] was “inactive” throughout. Further, the activity change, negative = inhibition in test [15] (at 25.7 µM (top of the series)) was -1.03% (inactive). Moreover, the results for the max response in test [15] (setting [21]) and in test [15] (setting [22]) were 1.01% and -4.32%, respectively.
For the molecule `c1ccc(CC2=NCCN2)cc1`, the activity change, negative = inhibition is 0.322% (inactive) in test [15] (at 25.7 µM (top of the series)) and 2.41% (inactive) in [15] (at 57.5 µM (top of the series)). The max response in [15] (setting [21]) is -5.46% and 11.2%; in [15] (setting [22]), -4.35% and 15.7%.
